PubChem BioAssay (Tox21)
Several values for one entry are separate records, joined by “and”; a condition that tells them apart may be missing. Identical values can stand only once. Results filed as inconclusive are left out. More than one record can exist for a structure, and the calls need not agree. Activity calls are given as the source filed them. Unless noted, the call rests on the fitted dose curve.

Assays:
[1] = Nuclear factor erythroid 2-related factor 2/antioxidant responsive element (Nrf2/ARE) small molecule agonists: luciferase reporter gene qHTS assay in human keratinocytes (AID 1919969); further: nearly all actives have a fitted effect of over 35% in size; further: potency means the concentration at half of the fitted maximal effect
[2] = molecular target: KiSS-1 receptor (Homo sapiens) (UniProt Q969F8); assay: Human kisspeptin (KISS1R) small molecule agonists, calcium flux assay in KISS1R-HEK293 cells (AID 1920064; active means well fitted activation curve with a large enough effect in the repeat runs)
In short: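 Stable human KISS1R HEK293 line; 18 h plating, 37 C/5% CO2; calcium dye 1 h 37 C; compound pin transfer; kinetic fluorescence Ex/Em 480/540, 3 min.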

[3] = G protein-coupled receptor (GPCR) small molecule agonists, calcium flux assay: HEK293 wild type cell line counter screen (AID 1920065)
In short: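 Kinetic fluorescence at Ex/Em 480/540, recorded every second over 3 min, served as the read-out after compound addition. Each compound was tested at 15 concentrations in triplicate on cells pre-loaded with calcium dye for 1 h.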

[4] = p53 small molecule agonists, cell-based qHTS assay with rat liver microsomes (AID 1963578); further: potency means the concentration at half of the fitted maximal effect
In short: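 With rat liver microsomes and NADPH present (0.5 mg/mL final each), p53RE-bla cells are treated with compound for 16 h at 37 C. LiveBLAzer detection mixture is then applied for 2 h at room temperature in the dark.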

[5] = p53 small molecule agonists, cell-based qHTS assay with human liver microsomes: qHTS cell viability counter screen (AID 1963579); further: nearly all actives have a fitted effect of over 45% in size; further: potency means the concentration at half of the fitted maximal effect
In short: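 In this multiplexed counter screen, the reporter plates were subsequently treated with CellTiter-Glo so that cell viability, reflected by luminescence, could be recorded for p53RE-bla cells dosed 16 h with compounds under microsomal activation (HLM and NADPH).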

[6] = p53 small molecule agonists, cell-based qHTS assay with rat liver microsomes: qHTS cell viability counter screen (AID 1963580); further: nearly all actives have a fitted effect of over 45% in size
In short: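 Viability is assessed in parallel with the p53 reporter read: HCT-116 p53RE-bla cells receive compounds plus rat microsomes and NADPH (0.5 mg/mL final apiece), incubate 16 h at 37 C, and then CellTiter-Glo luminescence is recorded.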

[7] = p53 small molecule agonists, cell-based qHTS assay: qHTS cell viability counter screen (AID 1963581); further: nearly all actives have a fitted effect of over 45% in size; further: potency means the concentration at half of the fitted maximal effect
In short: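 HCT-116 p53RE-bla cells, 4,000/well, plated 5 h before compound pin transfer; 16 h at 37 C; bla substrate 2 h RT; then CellTiter-Glo, 30 min RT, luminescence.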

[8] = p53 small molecule agonists, cell-based qHTS assay (AID 1963582; active means well fitted activation curve with a large enough effect in the signal ratio in the repeat runs, not every such curve was filed as active; the % refers to the signal ratio)
In short: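 Reporter line: p53RE-bla. Pre-incubation 5 h, 37 C, 5% CO2; compound (DMSO, pin tool) 16 h, 37 C; B/G FRET substrate 2 h RT; fluorescence intensity read.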

[9] = molecular target: 5-hydroxytryptamine receptor 2A (Homo sapiens) (UniProt P28223); assay: 5-hydroxytryptamine receptor 2A (HTR2A) small molecule antagonists, cell-based qHTS assay (AID 1963586); further: nearly all actives have a fitted effect of over 45% in size
In short: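 Antagonist-mode intracellular calcium assay: DOI (4 nM) added after 5 min compound pre-incubation at room temperature to dye-loaded HTR2A-CHO cells. Fluorescence followed for 3 min, sampled every second.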

[10] = molecular target: 5-hydroxytryptamine receptor 2A (Homo sapiens) (UniProt P28223); assay: 5-hydroxytryptamine receptor 2A (HTR2A) small molecule agonists, cell-based qHTS assay (AID 1963587); further: nearly all actives have a fitted effect of over 30% in size; further: potency means the concentration at half of the fitted maximal effect
In short: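 CHO cells stably expressing human HTR2A, plated 18 h, loaded with calcium dye 1 h at 37 C. Agonist mode: compounds added and intracellular calcium fluorescence recorded kinetically for 2 min at 1 sec intervals.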

[11] = molecular target: Muscarinic acetylcholine receptor M1 (Homo sapiens) (UniProt P11229); assay: Cholinergic receptor muscarinic 1 (CHRM1) small molecule antagonists, cell-based qHTS assay (AID 1963588); further: nearly all actives have a fitted effect of over 40% in size
In short: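 CHRM1-CHO calcium-flux assay, antagonist mode. Cells were seeded 18 h, dye-loaded 1 h at 37 C and given compound for 5 min at RT, then acetylcholine was added at 50nM. FDSS fluorescence was read 3 min; 15 concentrations, three runs.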

[12] = molecular target: Muscarinic acetylcholine receptor M1 (Homo sapiens) (UniProt P11229); assay: Cholinergic receptor muscarinic 1 (CHRM1) small molecule agonists, cell-based qHTS assay (AID 1963589); further: nearly all actives have a fitted effect of over 35% in size; further: potency means the concentration at half of the fitted maximal effect
In short: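 Human M1 in stable CHO line; 18 h plating, 1 h dye load 37 C; cpd added (agonist mode); Ca2+ fluorescence kinetic read, 1 s intervals; 15 conc, 3 runs.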

[13] = cAMP Responsive Elements (CRE) small molecule agonists, cell-based qHTS assay (AID 1963590)
In short: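 HEK 293T CRE-bla, 2,000 cells/well, 18 h preincubation 37 C/5% CO2; cpds (DMSO) pinned, 3 h; LiveBLAzer B/G FRET substrate, 2 h RT.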

[14] = cAMP Responsive Elements (CRE) small molecule antagonists, cell-based qHTS assay (AID 1963591; active means well fitted inhibition curve with a large enough effect in the signal ratio in the repeat runs, not every such curve was filed as active; the % refers to the signal ratio)
In short: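 Beta-lactamase reporter read by FRET substrate (LiveBLAzer B/G) after 2 h at room temperature. CRE-bla HEK293T cells had received compound plus 0.25 uM (final) NKH477 for 3 h at 37 °C.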

[15] = molecular target: Beta-2 adrenergic receptor (Homo sapiens) (UniProt P07550); assay: Adrenergic beta2 receptor (ADRB2) small molecule antagonists, cell-based qHTS assay (AID 1963592); further: nearly all actives have a fitted effect of over 50% in size; further: potency means the concentration at half of the fitted maximal effect
In short: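 Cells (CHO, stable ADRB2 overexpression) incubated 18-20hr at 37C; compounds added from DMSO; agonist mix (1nM isoproterenol, 100uM IBMX, 25uM Ro-20-1724) added; 0.5hr RT; d2-cAMP and anti-cAMP-cryptate added; 1hr RT; 665/615 nm read.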

[16] = molecular target: Beta-2 adrenergic receptor (Homo sapiens) (UniProt P07550); assay: Adrenergic beta2 receptor (ADRB2) small molecule agonists, cell-based qHTS assay (AID 1963593);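 further: CHO cells stably overexpressing human ADRB2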
In short: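 CHO cells stably over-expressing ADRB2 were plated overnight at 37C, then dosed with compounds plus a stimulation mix containing 100uM IBMX and 25uM Ro-20-1724 for 0.5hr at room temperature. cAMP was measured by HTRF competition, 1hr.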

[17] = molecular target: D(2) dopamine receptor (Homo sapiens) (UniProt P14416); assay: Dopamine D2 receptor (DRD2) small molecule agonists, cell-based qHTS assay (AID 1963594); further: nearly all actives have a fitted effect of over 35% in size
In short: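 HEK293 cells stably expressing human DRD2, pre-treated with PDE inhibitor Ro20-1724 (0.1 mM final) and compound 10 min at room temperature, then stimulated with NKH477 (200nM […]) for 30 min. cAMP read by HTRF (665/620 nm).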

[18] = molecular target: D(2) dopamine receptor (Homo sapiens) (UniProt P14416); assay: Dopamine D2 receptor (DRD2) small molecule antagonists, cell-based qHTS assay (AID 1963595; active means well fitted inhibition curve with a large enough effect in the signal ratio in the repeat runs, with a control signal flat; the % refers to the signal ratio)
In short: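 DRD2-HEK293; 0.1 mM Ro20-1724; cpd 10 min RT; NKH477 200 nM + quinpirole 12 nM, 30 min RT; HTRF cAMP (cAMP-d2/anti-cAMP cryptate), 665/620 nm ratio after 1 h.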

[19] = p53 small molecule agonists, cell-based qHTS assay with human liver microsomes (AID 1963577);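 further: p53 response element beta-lactamase reporter cells with liver microsomes plus NADPH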
In short: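 16 h, 37 C exposure of p53RE-bla cells to compounds with human liver microsomes and NADPH (0.5 mg/mL final each); detection via LiveBLAzer mixture, 2 h dark at room temperature.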

[20] = molecular target: Gonadotropin-releasing hormone receptor (Homo sapiens) (UniProt P30968); assay: Human gonadotropin-releasing hormone receptor (GnRHR) small molecule agonists, calcium flux assay in GnRHR-HEK293 cells (AID 1920063); further: nearly all actives have a fitted effect of over 35% in size; further: potency means the concentration at half of the fitted maximal effect
In short: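 GnRHR-HEK293, 1500 cells/well, 18 h 37 C/5% CO2; Ca dye 1 h 37 C; cpd pinned (DMSO), agonist mode; kinetic FL 480/540, 3 min, 1 s reads; 15 conc, n=3.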

Measured: Potency

Chain of Beta-2 adrenergic receptor (Homo sapiens) (P07550 whole entry, looked up): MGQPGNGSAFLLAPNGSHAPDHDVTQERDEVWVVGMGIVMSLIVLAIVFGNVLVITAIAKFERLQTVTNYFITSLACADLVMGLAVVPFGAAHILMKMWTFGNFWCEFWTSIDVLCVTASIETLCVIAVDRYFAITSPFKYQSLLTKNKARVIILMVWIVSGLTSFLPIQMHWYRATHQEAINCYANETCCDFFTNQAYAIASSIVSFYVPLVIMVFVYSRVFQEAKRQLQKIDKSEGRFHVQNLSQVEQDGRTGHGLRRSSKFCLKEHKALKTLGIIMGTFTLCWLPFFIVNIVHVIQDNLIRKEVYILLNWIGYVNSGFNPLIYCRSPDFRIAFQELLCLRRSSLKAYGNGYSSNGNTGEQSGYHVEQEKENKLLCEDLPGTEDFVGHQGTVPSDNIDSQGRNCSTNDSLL
Chain of Gonadotropin-releasing hormone receptor (Homo sapiens) (P30968 whole entry, looked up): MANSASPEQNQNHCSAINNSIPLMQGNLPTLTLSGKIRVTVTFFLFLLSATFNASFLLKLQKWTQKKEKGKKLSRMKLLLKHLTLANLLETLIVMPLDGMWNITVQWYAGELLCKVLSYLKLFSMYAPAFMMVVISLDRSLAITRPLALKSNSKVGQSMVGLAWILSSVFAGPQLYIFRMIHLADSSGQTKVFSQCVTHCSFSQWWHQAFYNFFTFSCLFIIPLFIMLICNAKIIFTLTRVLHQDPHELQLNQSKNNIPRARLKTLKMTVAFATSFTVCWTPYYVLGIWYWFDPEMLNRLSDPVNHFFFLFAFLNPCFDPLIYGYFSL
Chain of Muscarinic acetylcholine receptor M1 (Homo sapiens) (P11229 whole entry, looked up): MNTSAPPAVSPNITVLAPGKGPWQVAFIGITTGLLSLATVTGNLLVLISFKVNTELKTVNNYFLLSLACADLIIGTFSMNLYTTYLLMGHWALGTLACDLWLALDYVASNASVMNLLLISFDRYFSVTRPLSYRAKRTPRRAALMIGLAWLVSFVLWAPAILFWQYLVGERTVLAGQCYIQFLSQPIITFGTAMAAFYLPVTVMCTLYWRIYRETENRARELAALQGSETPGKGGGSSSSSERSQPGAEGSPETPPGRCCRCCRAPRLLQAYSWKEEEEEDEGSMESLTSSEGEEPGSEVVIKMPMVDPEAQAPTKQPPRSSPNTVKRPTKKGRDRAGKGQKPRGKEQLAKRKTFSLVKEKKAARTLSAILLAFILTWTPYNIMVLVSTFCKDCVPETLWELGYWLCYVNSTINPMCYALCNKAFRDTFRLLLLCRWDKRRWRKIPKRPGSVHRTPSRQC
Chain of 5-hydroxytryptamine receptor 2A (Homo sapiens) (P28223 whole entry, looked up): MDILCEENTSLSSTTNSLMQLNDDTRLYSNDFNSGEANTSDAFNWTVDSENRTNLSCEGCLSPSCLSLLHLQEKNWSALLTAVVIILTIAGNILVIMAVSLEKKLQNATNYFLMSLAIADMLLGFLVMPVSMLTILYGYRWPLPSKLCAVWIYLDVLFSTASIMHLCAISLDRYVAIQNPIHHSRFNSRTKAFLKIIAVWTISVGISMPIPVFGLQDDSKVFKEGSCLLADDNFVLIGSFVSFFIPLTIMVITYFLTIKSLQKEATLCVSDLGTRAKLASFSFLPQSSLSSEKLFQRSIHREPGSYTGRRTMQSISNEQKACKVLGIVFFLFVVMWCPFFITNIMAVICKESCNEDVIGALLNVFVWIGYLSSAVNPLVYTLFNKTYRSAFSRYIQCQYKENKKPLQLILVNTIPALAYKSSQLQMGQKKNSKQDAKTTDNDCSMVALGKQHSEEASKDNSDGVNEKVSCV
Chain of KiSS-1 receptor (Homo sapiens) (Q969F8 whole entry, looked up): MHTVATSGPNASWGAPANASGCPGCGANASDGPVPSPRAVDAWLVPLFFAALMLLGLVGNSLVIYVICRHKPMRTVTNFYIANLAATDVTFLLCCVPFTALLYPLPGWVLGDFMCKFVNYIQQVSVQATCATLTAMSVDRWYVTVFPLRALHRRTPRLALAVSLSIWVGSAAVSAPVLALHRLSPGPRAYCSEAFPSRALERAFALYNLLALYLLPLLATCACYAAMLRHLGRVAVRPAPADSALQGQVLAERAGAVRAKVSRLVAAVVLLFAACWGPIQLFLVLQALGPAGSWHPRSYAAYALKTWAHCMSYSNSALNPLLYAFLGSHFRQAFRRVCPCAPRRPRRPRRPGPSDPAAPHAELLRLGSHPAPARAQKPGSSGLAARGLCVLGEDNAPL
Chain of D(2) dopamine receptor (Homo sapiens) (P14416 whole entry, looked up): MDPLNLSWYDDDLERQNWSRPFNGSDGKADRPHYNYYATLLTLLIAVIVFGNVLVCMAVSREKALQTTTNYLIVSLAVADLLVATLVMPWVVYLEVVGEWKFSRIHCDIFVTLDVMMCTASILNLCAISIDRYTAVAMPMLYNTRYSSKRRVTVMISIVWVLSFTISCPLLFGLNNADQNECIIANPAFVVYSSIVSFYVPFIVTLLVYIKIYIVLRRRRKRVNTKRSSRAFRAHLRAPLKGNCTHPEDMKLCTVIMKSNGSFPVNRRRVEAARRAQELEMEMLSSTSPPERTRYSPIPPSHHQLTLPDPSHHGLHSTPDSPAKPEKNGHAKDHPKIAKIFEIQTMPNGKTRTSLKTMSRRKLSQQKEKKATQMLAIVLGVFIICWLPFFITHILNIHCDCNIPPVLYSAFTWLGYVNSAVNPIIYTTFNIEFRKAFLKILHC

CCCCCCCCCCCCCCCCC
not listed: [19] | [20]
inactive: all other assays above

CC1=CC[C@H](CC=O)C1(C)C
not listed: [17] | [18] | [20]
inactive: all other assays above

CCOC(=O)N1CCC(=C2c3ccc(Cl)cc3CCc3cccnc32)CC1
inactive: [1] | [20] | [2] | [7] | [13] | [14] | [17] | [18]
active: [15] 54.5 µM

Nc1nc(N)c2nc(-c3ccccc3)c(N)nc2n1
active: [4] 29.2 µM and 17.8 µM
inactive: [1] | [20] | [2] | [3] | [5] | [6] | [15] | [16] | [17]

C/C=C/C(=O)O
93.3 nM (active) and inactive: [12]
not listed: [4] | [7] | [8] | [10] | [16] | [19]
inactive: all other assays above

O=C1c2ccccc2CCc2ccccc21
not listed: [3] | [4] | [7] | [8] | [19]
inactive: all other assays above

Cc1cncc(C)c1
not listed: [6]
inactive: all other assays above

CC(=O)CC(C)=O
not listed: [5]
inactive: all other assays above

C1=C\CC/C=C\CC/C=C\CC/1
not listed: [8] | [15] | [19]
inactive: all other assays above

Cc1cccc(C)c1NC(=O)CC12CCCN1CCC2
not listed: [4] | [18] | [19]
inactive: all other assays above

CCOC=C(C(=O)OCC)C(=O)OCC
not listed: [1] | [4] | [8] | [9] | [16]
inactive: all other assays above

CC1CC(O)CC(C)(C)C1 (centres undefined)
not listed: [5]
inactive: all other assays above

CC(C)(c1cc(Br)c(O)c(Br)c1)c1cc(Br)c(O)c(Br)c1
active: [5] 16.2 µM and 36.3 µM | [7] 36.2 µM and 40.7 µM | [10] 48.8 µM
not listed: [6] | [8] | [9] | [16] | [18]
inactive: all other assays above

CNc1ccccc1
not listed: [20]
inactive: all other assays above

CCCN1C=CN(C)C1
not listed: [4] | [8] | [9] | [18] | [19]
inactive: all other assays above

NC(=O)c1ccc(N)cc1
not listed: [5]
inactive: all other assays above

CCOC(=O)n1ccn(C)c1=S
not listed: [4] | [5] | [9] | [10] | [11] | [12]
inactive: all other assays above

C=CC(=O)NCOCCCC
not listed: [4] | [8] | [19]
inactive: all other assays above

CC(C)(C)c1ccc(O)c(O)c1
active: [1] 63.2 µM and 8.63 µM
not listed: [8] | [14] | [15] | [16] | [17] | [19]
inactive: all other assays above

Cc1ccc2c(ccc3ccccc32)c1
not listed: [7] | [10] | [12]
inactive: all other assays above

CCC(=O)O[C@H]1[C@H](O[C@@H]2[C@@H](C)[C@H](O[C@H]3C[C@@](C)(OC)[C@@H](O)[C@H](C)O3)[C@@H](C)C(=O)O[C@H](CC)[C@@](C)(O)[C@H](O)[C@@H](C)C(=O)[C@H](C)C[C@@]2(C)O)O[C@H](C)C[C@@H]1N(C)C
not listed: [4] | [8] | [9] | [10] | [11] | [12] | [15] | [19]
inactive: all other assays above

O=S(=O)(O)CC(O)CCl (centres undefined)
not listed: [2] | [4]
inactive: all other assays above

CCCCCC/C(C=O)=C\c1ccccc1
not listed: [1] | [4] | [8] | [19]
inactive: all other assays above

Nc1ccccc1N
active: [1] 31.4 µM and 7.7 µM | [20] 35.5 µM | [10] 50.1 µM and 30.9 µM
56.2 µM (active) and inactive: [12]
not listed: [2] | [9] | [13] | [14] | [16] | [19]
inactive: all other assays above

CCOC(OCC)C(=O)c1ccccc1
not listed: [4] | [6] | [14] | [18]
inactive: all other assays above

C1CCC(SSC2CCCCC2)CC1
not listed: [5]
inactive: all other assays above
